Experimental data taken from PubChem BioAssay AID1159580 (chemical genetic matrix, 2015).
Where “and” joins values, the source holds several entries; their conditions need not be identical. Identical values can stand only once. About 2,000 (36%) of roughly 5,500 compounds were called active. About 18% were inconclusive and are not listed. Cut-off read from the data, not from the text of the source: active = normalized growth mostly below about 0.91 (no sharp cut-off); inconclusive = no clear call, values can overlap the other calls; inactive = mostly above about 0.92. This is one part of the list.

Assay: chemical genetic growth profiling, strain panel (AID 1159580);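 note: tested at 20 µM; growth read once vehicle control cultures reached saturation at 30 °C; 1 = growth at the plate median or of vehicle wells; lower values mean less growth of the strain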
Conditions: S. cerevisiae deletion strains, growth OD

Measured: normalized growth

O=C(O[C@@H]1Cc2c(O)cc(O)cc2O[C@@H]1c1ccc(O)c(O)c1)c1cc(O)c(O)c(O)c1
active: locus YBR023C, strain chs3, hits give low values 0.86 | locus YBR231C, strain swc5, hits give low values 0.817 | locus YDL035C, strain GPR1, hits give low values 0.853 | locus YDR069C, strain doa4, hits give low values 0.833 | locus YDR162C, strain NBP2, hits give low values 0.771 | locus YER015W, strain faa2, hits give low values 0.808 | locus YGL173C, strain kem1, hits give low values 0.848 | locus YHR027C, strain rpn1, hits give low values 0.699 | locus YHR142W, strain chs7, hits give low values 0.851 | locus YIL066C, strain RNR3, hits give low values 0.793 | locus YIL073C, strain SPO22, hits give low values 0.665 | locus YJL187C, strain SWE1 (second series), hits give low values 0.854
inactive: locus YAL021C, strain ccr4, hits give low values 0.925 | locus YAL026C, strain drs2, hits give low values 0.923 | locus YAL030W, strain snc1, hits give low values 1.01 | locus YBL061C, strain skt5, hits give low values 0.955 | locus YBR009C, strain hhf1, hits give low values 0.973 | locus YBR021W, strain FUR4, hits give low values 0.999 | locus YBR171W, strain sec66, hits give low values 1.04 | locus YBR229C, strain ROT2, hits give low values 0.987 | locus YBR279W, strain paf1, hits give low values 0.986 | locus YCL011C, strain gbp2, hits give low values 0.961 | locus YCL016C, strain dcc1, hits give low values 0.966 | locus YCL029C, strain bik1, hits give low values 0.975 | locus YCL061C, strain MRC1, hits give low values 0.986 | locus YCL069W, strain vba3, hits give low values 1 | locus YCR088W, strain abp1, hits give low values 1.03 | locus YDL005C, strain med2, hits give low values 1.04 | locus YDL040C, strain nat1, hits give low values 1.03 | locus YDL074C, strain BRE1, hits give low values 0.854 | locus YDL101C, strain DUN1, hits give low values 0.939 | locus YDL185W, strain tfp1, hits give low values 1.01 | locus YDL192W, strain arf1, hits give low values 0.993 | locus YDR001C, strain nth1, hits give low values 1.02 | locus YDR101C, strain arx1, hits give low values 1.01 | locus YDR137W, strain rgp1, hits give low values 0.975 | locus YDR150W, strain NUM1, hits give low values 0.961 | locus YDR159W, strain sac3, hits give low values 1.12 | locus YDR195W, strain ref2 1.1 | locus YDR297W, strain sur2, hits give low values 0.966 | locus YDR318W, strain mcm21, hits give low values 1.02 | locus YDR334W, strain swr1, hits give low values 0.935 | locus YDR335W, strain msn5, hits give low values 0.981 | locus YDR388W, hits give low values 1.01 | locus YDR392W, strain spt3, hits give low values 1.01 | locus YDR502C, strain sam2, hits give low values 1.02 | locus YEL003W, strain gim4, hits give low values 0.981 | locus YEL037C, strain rad23, hits give low values 0.984 | locus YEL061C, strain CIN8 (second series), hits give low values 1.03 | locus YEL061C, strain CIN8, hits give low values 0.947 | locus YER016W, strain bim1, hits give low values 1.03 | locus YER110C, hits give low values 1.03 | locus YER111C, strain swi4, hits give low values 0.986 | locus YER155C, strain BEM2 (second series), hits give low values 1.01 | locus YER155C, strain BEM2, hits give low values 1.04 | locus YER167W, strain BCK2, hits give low values 0.995 | locus YFR010W, strain ubp6, hits give low values 0.961 | locus YGL078C, strain dbp3, hits give low values 1.03 | locus YGL086W, strain mad1, hits give low values 0.954 | locus YGL167C, strain pmr1, hits give low values 1.02 | locus YGL227W, strain vid30, hits give low values 1.05 | locus YGL240W, strain doc1, hits give low values 1.04 | locus YGL248W, strain PDE1, hits give low values 0.941 | locus YGL253W, strain hxk2, hits give low values 0.979 | locus YGR135W, strain pre9, hits give low values 1.02 | locus YGR252W, strain gcn5, hits give low values 1.01 | locus YHR013C, strain ard1, hits give low values 0.852 | locus YHR030C, strain SLT2, hits give low values 0.965 and 0.994 | locus YHR079C, strain IRE1 (second series), hits give low values 1.02 | locus YHR079C, strain IRE1, hits give low values 0.996 | locus YHR094C, strain hxt1, hits give low values 1.03 | locus YHR129C, strain ARP1, hits give low values 0.931 | locus YHR200W, strain rpn10, hits give low values 1 | locus YIL125W, strain kgd1, hits give low values 1 | locus YIR030C, strain dcg1, hits give low values 1.04 | locus YJL092W, strain hpr5, hits give low values 1.04 | locus YJL095W, strain BCK1 (second series), hits give low values 0.997 | locus YJL095W, strain BCK1, hits give low values 0.898 and 0.984 | locus YJL115W, strain asf1, hits give low values 1.03 | locus YJL129C, strain trk1, hits give low values 1.06 | locus YJL134W, strain LCB3, hits give low values 0.98 | locus YJL154C, strain vps35, hits give low values 1.03 | locus YJL164C, strain tpk1, hits give low values 0.966 | locus YJL166W, strain qcr8, hits give low values 0.922 | locus YJL168C, strain set2, hits give low values 1.03 | locus YJL187C, strain SWE1, hits give low values 0.988
